Screening data (PubChem)
In the library only some 8.3% were active in any assay of this set; here they are far more common.
HCV inhibitor: blocks hepatitis C virus | Huh7.5.1 HCVcc-Cre infection, luciferase reporter, 44 h | Potency, µM (series often up to 41.8 µM), most hits filed as inhibitors | 340,000 compounds, 3.4% hits
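A cell-based infection assay in which seeded cells (1,000 per well) receive test compound after 4 h, are inoculated with HCVcc-Cre at approximately 0.5 moi, and are incubated 44 h before luminescence detection.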
HCMV inh: blocks human cytomegalovirus replication; HFF cells, HCMV-luciferase reporter, 72 h; hits give low values; activity change, negative = inhibition, % at 57.5 µM; 410,000 compounds, 4.5% hits; AID 1259415; in the data active means activity change below about -60%; inconclusive means no clear call, values can overlap the other calls; inactive means above about -39%
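Human foreskin fibroblasts infected with luciferase-reporter HCMV at MOI 1 PFU/cell, compounds at two doses. Luciferase measured 72 h post infection; normalized to buffer-only basal and Salinomycin (10uM) controls.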
LASV entry inh: inhibitors of Lassa virus binding or cell entry; AID 540256; Lassa virus pseudotype entry inhibition, cell reporter; Potency, µM (doses to about 37.9 µM), usual class: inhibitors; 300,000 compounds, 1.2% hits; calls by dose curve; tested in HEK293 cells; further: nearly all actives have a fitted effect of over 50% in size
MARV entry inh: inhibitors of Marburg virus binding or cell entry; Potency, µM (highest dose often 37.8 µM), usual class: inhibitors; Marburg virus pseudotyped entry inhibition, cell reporter; 300,000 compounds, 1.8% hits; calls by dose curve; tested in HEK293 cells
Giardia FBPA inh: blocks Giardia fructose-bisphosphate aldolase activity; A8B2U2; purified Giardia FBPA; Potency, µM (highest dose often 59.6 µM), hits mostly inhibitors; 290,000 compounds, 0.71% hits; AID 2451; further: nearly all actives have a fitted effect of over 55% in size
Target sequence (A8B2U2 whole entry, looked up): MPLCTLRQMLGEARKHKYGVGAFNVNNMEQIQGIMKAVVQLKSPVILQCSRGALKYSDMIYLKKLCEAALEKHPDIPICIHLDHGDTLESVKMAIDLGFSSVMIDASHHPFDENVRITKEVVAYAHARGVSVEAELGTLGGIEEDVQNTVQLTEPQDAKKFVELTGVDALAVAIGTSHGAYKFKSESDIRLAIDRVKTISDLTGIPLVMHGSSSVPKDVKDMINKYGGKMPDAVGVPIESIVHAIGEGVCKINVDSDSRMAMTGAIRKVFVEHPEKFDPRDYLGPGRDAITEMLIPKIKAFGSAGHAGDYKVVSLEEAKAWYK
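Giardia FBPA (40 nM reagent) was preincubated 10 min at RT with compound (up to 57.5 uM final), then substrate plus GAPDH/TPI/NAD/arsenate coupling system with diaphorase/resazurin was added; resorufin fluorescence (525/598 nm) was read after 20 min.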
FMDV inh: foot and mouth disease virus antiviral activity. FMDV antiviral cell-based qHTS. AID 1159524. 410,000 compounds, 1.2% hits. Potency, µM (doses to about 57.9 µM), actives largely listed as inhibitors; calls by dose curve; tested in HEK293T cells; further: read-out not given here; nearly all actives have a fitted effect of over 45% in size
Each line names hits and unclear results; the compound was inactive in the other large screens; ! = not confirmed by another sample. Unless noted, the call rests on the fitted dose curve; in most records, active means well fitted curve in the direction sought with a large enough effect; inconclusive means small, poorly fitted or top-dose-only effect, or another doubt; inactive means no such curve, though single readings can be large; an effect the other way counts as inactive or inconclusive.

COc1ccc(-c2nc(NCCCN(C)C)c3ccccc3n2)cc1	HCV inhibitor inconclusive, Giardia FBPA inh inconclusive (no result: LASV entry inh, MARV entry inh)
O=C(Nc1ccccc1)N(C1=NCCCCS1)c1ccccc1	HCMV inh -104.1
COc1ccc(NC(=O)C2Cc3c(-c4cccc(F)c4)ccnc3O2)cc1OC (centres undefined)	HCMV inh -75.9, FMDV inh 15.8µM (no result: HCV inhibitor, LASV entry inh, MARV entry inh, Giardia FBPA inh)
CCCCCCN1C[C@@H](O)[C@H](n2cc(COC(=O)c3ccccc3)nn2)C[C@@H]1c1ccc(OC)cc1	HCMV inh -101 (no result: HCV inhibitor, LASV entry inh, MARV entry inh, Giardia FBPA inh)
CCN(Cc1nc(-c2cccc(C)c2)no1)S(=O)(=O)c1ccc(C)cc1	none (no result: HCV inhibitor, Giardia FBPA inh)
Cc1cc(C(=O)COC(=O)c2ccccc2Br)c(C)n1CC1CCCO1 (centres undefined)	HCV inhibitor inconclusive, LASV entry inh inconclusive, MARV entry inh inconclusive, FMDV inh 0.4µM (no result: HCMV inh)
CN(C)c1ncnc2ccc(-c3cccc(C#N)c3)cc12	none (no result: HCV inhibitor, HCMV inh, LASV entry inh, MARV entry inh)
Cn1c(N)c(C(=O)COC(=O)COc2ccc(Br)cc2)c(=O)n(C)c1=O	none (no result: Giardia FBPA inh)
CCOc1ccc(S(=O)(=O)N(CC(=O)NCc2ccccc2OC)c2ccccc2)cc1	HCMV inh -62, LASV entry inh inconclusive, MARV entry inh inconclusive, FMDV inh inconclusive (no result: HCV inhibitor, Giardia FBPA inh)
CC(SCc1ccccc1)C(=O)N/N=C/c1ccc(OCC(=O)NCc2ccco2)cc1 (centres undefined)	HCV inhibitor 11.2µM, LASV entry inh inconclusive, MARV entry inh inconclusive, FMDV inh 12.6µM
COc1ccccc1N1CCN(C(=S)Nc2ccc(S(=O)(=O)N3CCOCC3)cc2)CC1	HCV inhibitor inconclusive, LASV entry inh inconclusive, MARV entry inh inconclusive, FMDV inh 25µM
COc1cc(O)c(C(=O)c2ccccc2)cc1O	Giardia FBPA inh 3.5µM (no result: HCV inhibitor, HCMV inh, LASV entry inh, MARV entry inh)
CC(=O)c1cccc(NC(=O)C2Cc3c(-c4ccc(Cl)cc4)ccnc3O2)c1 (centres undefined)	FMDV inh 35.5µM (no result: HCV inhibitor, HCMV inh, LASV entry inh, MARV entry inh, Giardia FBPA inh)
Cc1ccc(C)c(Cn2c(-c3cccs3)nc3ccccc32)c1	none (no result: HCV inhibitor, Giardia FBPA inh)
Cc1cccc(NC(=O)/C(C#N)=C/c2cn(CC(=O)NCc3ccco3)c3ccccc23)c1C	HCMV inh -82
Cc1c(C(=O)OCC(=O)c2c(N)n(CC(C)C)c(=O)n(C)c2=O)oc2ccccc12	HCV inhibitor inconclusive, HCMV inh -64, MARV entry inh 10µM, FMDV inh inconclusive
c1ccc(Cc2nnc(N3CCCCC3)c3ccccc23)cc1	none
O=S(=O)(c1ccc(F)cc1)c1snnc1-c1ccccc1	HCMV inh -88.0, LASV entry inh inconclusive, MARV entry inh inconclusive, Giardia FBPA inh inconclusive, FMDV inh inconclusive
O=C(c1cnsn1)N1CCOc2ccc(CN3CCOCC3)cc2C1	none (no result: HCV inhibitor, HCMV inh, LASV entry inh, MARV entry inh, Giardia FBPA inh)
CCCCCOc1ccc(/C=C/c2c([N+](=O)[O-])c(=O)n(C)c(=O)n2C)cc1	HCMV inh -94, MARV entry inh inconclusive, FMDV inh inconclusive
COc1ccc(-c2n[nH]c(C)c2-c2cnn(-c3ccccc3)c2)c(O)c1	MARV entry inh inconclusive
Nc1ccc(N2CCN(CCCCN3C(=O)C4CCCN4C3=O)CC2)cc1 (centres undefined)	MARV entry inh 3.2µM, Giardia FBPA inh inconclusive
Cn1nc(CC(=O)Nc2ccc3c(c2)OCCO3)c2ccccc2c1=O	HCV inhibitor 6.31µM, MARV entry inh inconclusive, FMDV inh inconclusive
COc1ccc(-n2c(C)cc(C(=O)COC(=O)Cc3n[nH]c(=O)c4ccccc34)c2C)cc1	HCV inhibitor inconclusive, HCMV inh inconclusive, LASV entry inh inconclusive, MARV entry inh inconclusive, FMDV inh 28.2µM
CC1=Nc2cc(C(=O)NCc3ccco3)ccc2Sc2ccc(C)cc21	HCV inhibitor inconclusive, HCMV inh -92, LASV entry inh inconclusive
CC1=NOC(=O)/C1=C\c1ccc(-c2ccc(Br)cc2)o1	LASV entry inh inconclusive, MARV entry inh inconclusive
O=C(CSc1cccc(C(F)(F)F)c1)Nc1nnc(C2CC2)s1	none (no result: LASV entry inh, MARV entry inh, Giardia FBPA inh)
O=C(NCCc1ccc(F)cc1)C(=O)NCC(c1ccc2c(c1)OCO2)N1CCOCC1 (centres undefined)	none (no result: HCV inhibitor, MARV entry inh, Giardia FBPA inh)
COc1ccc(NC(=O)C2Cc3c(-c4ccco4)ccnc3O2)cc1OC (centres undefined)	HCMV inh -73.4, FMDV inh inconclusive (no result: HCV inhibitor, LASV entry inh, MARV entry inh, Giardia FBPA inh)
COCc1c(C(=O)OCC(=O)c2c(N)n(CC(C)C)c(=O)n(C)c2=O)oc2ccccc12	HCV inhibitor inconclusive, FMDV inh 32µM
O=C(/C=C/c1c(F)cccc1Cl)Nc1ccc(S(=O)(=O)Nc2ncccn2)cc1	none
COc1ccc(CNCCC(c2ccc(OC(C)C)cc2)C(C)C)cc1OC (centres undefined)	HCV inhibitor 8.9µM, HCMV inh -104, LASV entry inh 21µM, MARV entry inh inconclusive, FMDV inh inconclusive
O=C(Nc1ccc(S(=O)(=O)N2CCOCC2)cc1)c1cc(-c2ccccc2O)n[nH]1	HCMV inh inconclusive (no result: LASV entry inh, MARV entry inh)
CCOCCCn1c(=NC(=O)c2ccco2)c(C(=O)OCC)cc2c(=O)n3cccc(C)c3nc21	HCV inhibitor 11µM (no result: LASV entry inh, MARV entry inh)
Cn1c(Sc2ccc(Br)cc2)c(C=O)c2ccccc21	HCV inhibitor inconclusive, LASV entry inh 10µM, MARV entry inh inconclusive, FMDV inh inconclusive
Cc1cccc(CN2CCc3c(OCC(=O)NCc4ccco4)cccc3C2=O)c1	LASV entry inh inconclusive
[O-]/C(=C(\C(=S)Nc1cccc2ccccc12)[n+]1ccccc1)c1ccc(OC(F)F)cc1	Giardia FBPA inh 22µM
O=C(c1cc(COc2cccc3cnccc23)on1)N1CCCC(CCCO)C1 (centres undefined)	HCV inhibitor 1.41µM, HCMV inh -85.5, FMDV inh 31.6µM (no result: LASV entry inh, MARV entry inh)
O=C(Nc1cccc(F)c1)N1CC[C@@]2(CCCN(C(=O)c3ccncc3)C2)C1	none (no result: HCV inhibitor, HCMV inh, LASV entry inh, MARV entry inh)
COc1ccc(C)cc1NC(=O)NC(C)c1ccncc1 (centres undefined)	none (no result: LASV entry inh, MARV entry inh)
CCN(CC)CCOc1nnc(-c2ccc(OC)cc2)c2ccccc12	HCMV inh -71.9 (no result: LASV entry inh, MARV entry inh)
COc1ccc(/C=C2/C(=O)N(c3ccccc3)N=C2C)cc1	none (no result: HCMV inh, Giardia FBPA inh)
CC(=O)C1(O)C(C)CC2C3CCC4CC(O)CCC4(C)C3=CCC21C (centres undefined)	none (no result: FMDV inh)
Cn1c(Cc2ccccc2)nnc1SCc1cc(=O)n2ccsc2n1	HCMV inh -63
COC(=O)C1(C)C=C2C(=C(C)C(=O)C2C)CN1 (centres undefined)	none (no result: HCV inhibitor, HCMV inh, LASV entry inh, MARV entry inh, FMDV inh)
COC(=O)C(C)Sc1nnc2cc(C)c3cc(C)cc(C)c3n12 (centres undefined)	none (no result: HCV inhibitor, Giardia FBPA inh)
Cc1noc(C)c1COc1ccccc1C(=O)N1CCN(S(=O)(=O)c2ccc(F)c(F)c2)CC1	none (no result: LASV entry inh, MARV entry inh, Giardia FBPA inh)
CN(C)c1ccc(CC(=O)N2CCCCC2c2cc(C(=O)Nc3ccccc3Cl)no2)cc1 (centres undefined)	FMDV inh 35.5µM (no result: HCV inhibitor, LASV entry inh, MARV entry inh, Giardia FBPA inh)
COc1ccc(OC)c(NC(=O)c2cccc(N3C(=O)C4C5CCC(C5)C4C3=O)c2)c1 (centres undefined)	LASV entry inh inconclusive, MARV entry inh inconclusive, FMDV inh 20µM (no result: HCV inhibitor)
O=C(N/N=C/CCc1ccccc1)c1ccc(CN2c3cccc4cccc(c34)S2(=O)=O)cc1	HCMV inh inconclusive, FMDV inh 40µM
